# Laboratory results: the supplement of paper PMC4723716
# Over roughly 3,600 compounds, “viability index relative to DMSO control” has its median near 0.81; the lowest 2% begin near 0.13. Many of the other results were omitted from the sample, so the lowest values are more common in it than they were.
# Test system: Plasmodium falciparum NF54 stage V gametocytes
# Assay: viability index relative to DMSO control (fraction); higher = less gametocyte killing
# Conditions: 1.25 µM, incubation time: 72 h
# 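Further: Saponin-lysis sexual stage assay in serum-free medium: MitoTracker Red CMXRos staining plus saponin, high-content imaging, particle count per well divided by plate mean of DMSO wells.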
row,Compound,viability index
1,CCOC(=O)c1nnn(-c2nonc2N)c1-c1ccc(Br)cc1,0.676
2,CC1(C)Cc2c(sc(NC(=O)CCl)c2C#N)CO1,0.556
3,Cc1ccc(-c2cc3c(nn2)-c2ccccc2C3=O)cc1,0.65
4,Cc1ccc(N2C(N)=NC(N)=NC2(C)C)cc1,0.985
5,CCN(C(C)=O)C1=C(N2CCOCC2)C(=O)c2ccccc2C1=O,0.538
6,Cc1ccc(CN2C(=O)C(O)(CC(=O)c3ccccc3)c3ccccc32)cc1 (stereo not given),0.914
7,c1ccc2nc3c(nnc4ccccc43)nc2c1,0.092
8,CCOC(=O)c1c(C)oc2c1C(=O)c1ccccc1C2=O,0.902
9,c1ccc(Nc2nc(-c3ccccn3)cs2)nc1,0.0653
10,Cc1c(Cl)cccc1NCC(=O)NN=C1CCCC1,0.779
11,O=[N+]([O-])c1cc(Br)c(Nc2ccccc2)c([N+](=O)[O-])c1,0.0522
12,CC(=O)N(C1=C(N(C)C)C(=O)c2ccccc2C1=O)c1ccc(F)cc1,0.0453
13,COc1ccc(Nc2nc(N3CCCC3)c3ccccc3n2)cc1,0.74
14,CSc1ccc(C=CC(=O)NC(=O)c2ccccc2O)cc1,0.661
15,Cc1nc2ncccn2c1-c1csc(Nc2ccccn2)n1,1.06
16,Oc1c(C(Nc2ccccn2)c2ccc(Br)cc2)ccc2cccnc12 (stereo not given),1.1
17,CN(C)CCNc1cc(-c2ccc3ccccc3c2)nc2ccccc12,0.0331
18,CCOc1ccccc1NC(=O)Cn1c(=O)n(Cc2ccccc2)c(=O)c2c(C)c(C(=O)N(C)C)sc21,0.83
19,CCN1C(=Cc2cccc[n+]2C)C=Cc2ccccc21,1.01
20,O=S(=O)(c1ccc(Cl)cc1)N1CCN(C(=S)NCc2ccco2)CC1,0.959
21,CC(=O)N(C1=C(N2CCOCC2)C(=O)c2ccccc2C1=O)c1ccc(C(C)C)c(C)c1,0.509
22,CC(=O)N(C1=C(N(C)C)C(=O)c2ccccc2C1=O)c1ccc(Cl)cc1,0.208
23,O=C(Nc1nc(-c2ccccn2)cs1)c1ccc(Oc2ccc(C(=O)Nc3nc(-c4ccccn4)cs3)cc2)cc1,0.00826

row,Compound,viability index
1,Oc1c(CN2CCN(Cc3ccc4cccnc4c3O)CC2)ccc2cccnc12,0.601
2,CCOC(=O)c1c(NC(=O)Cc2ccc([N+](=O)[O-])cc2)sc2c1CCCC2,1.02
3,Cc1cc(N2CCC(C)CC2)nc2ccc(NC(=O)c3ccc([N+](=O)[O-])o3)cc12,0.12
4,O=C(c1ccccc1)N1CCc2nc(Cc3ccc(F)cc3Cl)sc2C1,0.708
5,CC(=O)N(C1=C(N2CCOCC2)C(=O)c2ccccc2C1=O)c1ccc(Br)cc1,0.408
6,CC(=O)N(C1=C(N(C)C)C(=O)c2ccccc2C1=O)c1ccc(F)c(F)c1,0.0288
7,COc1ccc(S(=O)(=O)N=C2C=C(Nc3ccccc3)C(=O)c3ccccc32)cc1,0.232
8,COC(OC)C(C)=NNC(N)=S,0.112
9,CCOC(=O)C1=C(C)NC2=C(C(=O)CC(c3ccc(Cl)cc3)C2)C1c1ccc(Br)cc1 (stereo not given),0.725
10,N#CC(=CC=Cc1ccc([N+](=O)[O-])o1)c1nc2ccccc2[nH]1,0.0143
11,Cc1oc2c(c1C(=O)N1CCC(C)CC1)C(=O)c1ccccc1C2=O,0.587
12,COc1cc(C=C(C#N)c2nc3ccccc3[nH]2)ccc1OCc1ccccc1Cl,0.678
13,COc1cccc(CNc2cc(C(=O)NCCNC(C)=O)cc(S(=O)(=O)N(C)C)c2)c1OC,1.32
14,CCOC(=O)c1[nH]nc(C(=O)c2ccccc2)c1-c1ccccc1,1.27
15,COc1cc(C(=O)Nc2nnc(-c3ccccc3)o2)cc(OC)c1OC,0.81
16,CCOC(=O)C1=C(C)N(CCNc2ncc(C(F)(F)F)cc2Cl)C(=O)CC1,1.04
17,CC(=O)N(C1=C(N2CCCC2)C(=O)c2ccccc2C1=O)c1ccc(F)cc1,1
18,COc1cc(OC)c(NC(=O)C2c3ccccc3C(=O)N(CC(C)C)C2c2cccs2)cc1Cl (stereo not given),0.0683
19,Nc1ccc(C(=O)Nc2ccc(-c3nc4ccccc4o3)cc2)cc1,0.703
20,Cc1oc2c(c1C(=O)NCc1cccnc1)C(=O)c1ccccc1C2=O,0.231
21,CCCNC1=C(N(C(C)=O)c2cccc(F)c2)C(=O)c2ccccc2C1=O,0.0245
22,Cc1ccc(NC(=O)c2ccc(NCCCN3CCCCCC3)c([N+](=O)[O-])c2)cc1F,1.51
23,CCCCCc1ccc(OCCCC[n+]2cccc(C)c2C)c(CCCCC)c1,0.521

row,Compound,viability index
1,O=C(Nc1ccc(-c2nc3cc(NC(=O)c4cccs4)ccc3[nH]2)cc1)c1cccs1,1.05
2,C(=NNc1nc2ccccc2[nH]1)c1c[nH]c2ccccc12,0.558
3,O=C(CN1CCN(C(=O)c2ccccc2)CC1)Nc1ccc(-c2nc3cc(NC(=O)CN4CCN(C(=O)c5ccccc5)CC4)ccc3o2)cc1,0.951
4,CC(C)CN1C(=O)c2ccccc2C(C(=O)Nc2ccc(F)c(Cl)c2)C1c1cccs1 (stereo not given),0.237
5,CCOc1ccc2[nH]c(=O)c(CN(CCCN3CCOCC3)C(=S)NCCCN(CC)CC)cc2c1,0.814
6,Cc1cccc(-c2nc3cc(NC(=S)NC(=O)c4ccc(Cl)cc4)ccc3o2)c1,0.808
7,CCC(C)NCC(O)(c1ccc(Cl)cc1)c1ccc(Cl)cc1 (stereo not given),0.699
8,Cc1cc(Nc2cccc(Cl)c2)nc2ccc(NC(=O)c3cccnc3)cc12,0.912
9,Cc1cc(C)n(-c2ncc(-c3ccc([N+](=O)[O-])cc3)cn2)n1,1.02
10,CCN(CC)CCNc1ccc(Nc2ccnc3cc4ccccc4cc23)cc1,0.423
11,CCOC(=O)c1ccc2nc3c(nc2c1)C(=O)c1ccccc1C3=O,0.359
12,O=C(Nc1ccc(-c2nnc(-c3ccc(NC(=O)c4ccccc4[N+](=O)[O-])cc3)o2)cc1)c1ccccc1[N+](=O)[O-],0.756
13,O=C(C=Cc1ccccc1)Nc1ccc(-c2nc3cc(NC(=O)C=Cc4ccccc4)ccc3[nH]2)cc1,0.11
14,Cc1ccccc1N1C(=O)C2C3c4ccccc4C(C(=O)O)(c4ccccc43)C2C1=O (stereo not given),0.616
15,COc1cccc(C(=O)NC(c2ccc(Cl)cc2)c2cc(Cl)c3cccnc3c2O)c1 (stereo not given),0.523
16,CN1CCC(CCNCc2ccc(OCC(O)CN(C)Cc3ccccc3)cc2)CC1 (stereo not given),0.856
17,O=C(CSc1nc2ccccc2c(=O)n1CCCN1CCOCC1)Nc1cccc(S(=O)(=O)N2CCCCCC2)c1,0.969
18,CN1C(=O)N(C)C2(c3ccccc3)NN3C(=NC12c1ccccc1)SC1=C3C(=O)c2ccccc2C1=O (stereo not given),0.0309
19,Oc1ccc2ccccc2c1CNc1nc2ccccc2[nH]1,0.865
20,CCOC(=O)c1ccc(N(C(=O)Cc2c[nH]c3ccccc23)C(C(=O)NC2CCCCC2)c2cccnc2)cc1 (stereo not given),0.513
21,CC(=NNC(=O)c1ccc(C)cc1)c1ccccn1,0.294
22,Cc1[nH]c2ccccc2c1C=Cc1cc[n+](C)cc1,1.08
23,CNC(=O)c1nn(C)c2c1CC(NCC1CCCCC1)CC2 (stereo not given),0.702

row,Compound,viability index
1,OC1CCCCC1C1(NC(=S)Nc2ccccc2)CCCCC1 (stereo not given),1.08
2,CC(=O)N(C1=C(N2CCC(C)CC2)C(=O)c2ccccc2C1=O)c1cccc(F)c1,0.892
3,CCCN(CCC)CC(O)COc1ccccc1C(=O)Nc1ccccc1 (stereo not given),0.65
4,Cn1c(=O)c(Cl)c2c3c(c(Cl)ccc31)C(=O)c1ccccc1-2,0.0761
5,COc1ccc(NC(=O)C2c3ccccc3C(=O)N(CC(C)C)C2c2cccs2)cc1Cl (stereo not given),0.104
6,COc1cc(Nc2cncc(-c3ccc(C(N)=O)cc3)n2)cc(OC)c1OC,0.0179
7,CCOc1ccc(Nc2cc(=O)oc3ccccc23)cc1,0.618
8,O=[N+]([O-])c1ccc(S(=O)(=O)N2CCN(C(=S)NCc3ccccc3)CC2)cc1,0.163
9,Cc1oc2c(c1C(=O)NCC1CCCO1)C(=O)c1ccccc1C2=O (stereo not given),0.195
10,COc1ccc2sc(Nc3nc(-c4ccccn4)cs3)nc2c1,0.876
11,O=C(Nc1ccccc1C(=O)O)c1cccc(NC(=O)c2ccco2)c1,0.73
12,CC(=O)N(C1=C(N2CCOCC2)C(=O)c2ccccc2C1=O)c1cccc(Cl)c1,0.0385
13,CC(=O)N(C1=C(N2CCCC2)C(=O)c2ccccc2C1=O)c1ccc(F)c(F)c1,0.743
14,CN(C)c1ccc(C=C2SC(=Nc3ccc(O)cc3)NC2=O)cc1,0.727
15,CC(=NNC(N)=S)C(C)=NNC(N)=S,0.27
16,CCOC(=O)c1sc(Nc2c(Cl)cc(S(N)(=O)=O)cc2Cl)nc1C,0.886
17,C1=C(c2ccccc2)CCN(c2ncnc3c2nc2n3CCCCC2)C1,0.916
18,Fc1cccc2sc(Nc3nc(-c4ccccn4)cs3)nc12,0.322
19,CCOC(=O)C1=C(C)N=c2sc(=Cc3cccc(OCc4cccc5ccccc45)c3)c(=O)n2C1c1ccc(OC)cc1OC (stereo not given),0.924
20,CN(C)CCN1CCN(c2ccnc3cc4ccccc4cc23)CC1,0.84
21,Cc1oc2c(c1C(=O)NCCCn1ccnc1)C(=O)c1ccccc1C2=O,0.0826
